In general, inhibition refers to the change of the read-out against control, counted positive when it falls.

The text below walks through data of PubChem BioAssay AID2751 (The Scripps Research Institute Molecular Screening Center, 2010).

Structures are written as SMILES. In all, about 320,000 compounds went through this assay and about 2,200 (0.69%) were called active. Rule as the data show it: active = inhibition above about 43%; inactive = the rest. Shown is part of a subset that was picked to be rich in actives.

For this test, the target named is Prolyl endopeptidase-like (Homo sapiens) (UniProt Q4J6C6). The test is described as follows: human PREPL activity-probe blockers – biochemical, fluorescence polarization, primary screen (AID 2751).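 Also: 0% = enzyme with DMSO and 100% = wells lacking enzyme.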 Conditions: recombinant PREPL, fluorescence polarization activity-based probe; at 5.96 µM; hits give high values.
Sequence of Prolyl endopeptidase-like (Homo sapiens) (Q4J6C6 whole entry, looked up): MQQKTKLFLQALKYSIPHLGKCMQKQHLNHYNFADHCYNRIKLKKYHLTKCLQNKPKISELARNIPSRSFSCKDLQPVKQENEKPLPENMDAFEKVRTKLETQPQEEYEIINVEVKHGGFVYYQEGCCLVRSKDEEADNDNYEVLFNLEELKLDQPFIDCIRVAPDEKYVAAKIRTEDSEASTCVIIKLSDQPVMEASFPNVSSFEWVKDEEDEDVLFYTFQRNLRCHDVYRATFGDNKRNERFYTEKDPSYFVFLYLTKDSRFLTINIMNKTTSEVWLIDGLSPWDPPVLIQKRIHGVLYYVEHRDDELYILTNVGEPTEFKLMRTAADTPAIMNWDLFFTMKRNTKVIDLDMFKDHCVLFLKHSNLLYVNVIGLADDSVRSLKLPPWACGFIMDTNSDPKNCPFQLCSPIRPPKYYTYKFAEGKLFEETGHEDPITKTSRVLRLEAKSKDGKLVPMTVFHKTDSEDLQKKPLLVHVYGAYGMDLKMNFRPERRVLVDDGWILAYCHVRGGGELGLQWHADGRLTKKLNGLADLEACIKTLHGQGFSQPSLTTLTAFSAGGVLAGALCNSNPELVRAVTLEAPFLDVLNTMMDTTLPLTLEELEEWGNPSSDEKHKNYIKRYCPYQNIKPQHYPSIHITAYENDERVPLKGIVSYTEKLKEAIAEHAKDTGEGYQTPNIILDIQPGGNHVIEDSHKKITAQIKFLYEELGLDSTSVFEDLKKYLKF
Turning to `CCOc1cccc(=NC2CCCCC2)c2c(C)[nH]c(C)c12`, the inhibition is 52.1% (active).

As for `N[C@@H](Cc1c[nH]c2ccccc12)c1nnc(SCc2c(F)cccc2Cl)o1`, the inhibition is 2.17% (inactive).

With `Cc1c(Oc2cc(NN3CCCCC3)c([N+](=O)[O-])cc2[N+](=O)[O-])cccc1[N+](=O)[O-]`, the inhibition was 4.76% (inactive).

For the compound `O=C(O)C1CSC(c2cccnc2)N1` (stereo not given), the inhibition is 3.28% (inactive).

With `COc1ccc2[nH]c3c(c2c1)CCN[C@H]3C`, the inhibition was 48.8% (active).

In the case of `COC(=O)N(c1ccc(OC)cc1)P1(=S)OCCC(C)O1` (stereo not given), the inhibition is 8.63% (inactive).

On to `COc1ccccc1N1CCN(C(CNC(=O)Oc2ccccc2)c2cccnc2)CC1` (stereo not given), for which the inhibition was 1.24% (inactive).

In the case of `COC(=O)C(c1ccccc1)N1CCCCCC1` (stereo not given), the inhibition was 1.34% (inactive).

On to `CCOc1ccc(-c2cc(C)[n+](CCN(CC)CC)c(-c3ccc(OCC)cc3)c2)cc1`, for which the inhibition was 10.9% (inactive).

For the compound `Cc1nc2ccccn2c1P(=S)(N1CCCCC1)N1CCCCC1`, the inhibition is -7.5% (inactive).

Consider `O=C(N/N=C/c1c(O)n(C2CC2)c(=S)[nH]c1=O)c1ccccc1Cl`, for which the inhibition was -3.24% (inactive).

Take `CCN(CC)C(=O)c1ccc(NC(=O)c2cc(-n3cnnc3)ccc2Cl)cc1`: the inhibition was 15.1% (inactive).

As to `COc1ccc(C2NCc3ccc4c(c3-n3cccc32)OCO4)cc1OC` (stereo not given), the inhibition was -15.2% (inactive).

With `O=C(NCC(c1cccnc1)N1CCN(c2ccccc2)CC1)Oc1ccccc1` (stereo not given), the inhibition is 46.3% (active).

Regarding `Cn1c(O)c(C=NCCCC(=O)O)c(=O)n(C)c1=O`, the inhibition is -8.04% (inactive).
